VDR inh: inhibitors of human vitamin D receptor | P11473 | VDR-SRC2-3 peptide fluorescence polarization, 2 h | Potency, µM, inactives show max response, negative = inhibition, hits mostly inhibitors | 400,000 compounds, 0.93% hits; note: potency is the fitted concentration of half-maximal effect
Target sequence (P11473 whole entry, looked up): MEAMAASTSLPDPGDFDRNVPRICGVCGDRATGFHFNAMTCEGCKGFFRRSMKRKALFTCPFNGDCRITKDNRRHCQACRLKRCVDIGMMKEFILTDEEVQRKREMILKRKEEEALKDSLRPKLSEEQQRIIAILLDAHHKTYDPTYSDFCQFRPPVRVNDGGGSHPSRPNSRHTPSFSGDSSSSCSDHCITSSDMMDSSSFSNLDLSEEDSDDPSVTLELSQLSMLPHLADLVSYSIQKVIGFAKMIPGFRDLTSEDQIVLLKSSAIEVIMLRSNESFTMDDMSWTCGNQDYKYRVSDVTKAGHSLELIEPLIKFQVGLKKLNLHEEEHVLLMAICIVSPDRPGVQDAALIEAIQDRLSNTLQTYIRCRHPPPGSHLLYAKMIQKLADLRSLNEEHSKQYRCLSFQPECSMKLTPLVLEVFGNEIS
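Reagent solutions, kept cold and dark, are dispensed first; compounds are then pinned in at 23 nl, plates briefly spun, and incubated 2 h at ambient temperature. Inhibition of VDR–SRC2-3 peptide binding is read by fluorescence polarization.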
Mm-Cpn inhibitor: blocks the Methanococcus maripaludis chaperonin Mm-Cpn; Potency, µM (top dose mostly 76.9 µM), for inactives: at the top dose activity, negative = inhibition, usual class: inhibitors; 330,000 compounds, 0.031% hits; purified Mm-Cpn ATPase, ADP Transcreener TR-FRET; note: potency is the fitted concentration of half-maximal effect; nearly all actives have a fitted effect of over 80% in size
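Purified archaeal Mm-CPN (25nM final) preincubated 10 min at 37degC with compound, then 10uM ATP for 30 min at 37degC; ADP measured by HTRF Transcreener TR-FRET; buffer 30 mM TRIS pH 7.4, 100mM KCl, 5mM MgCl2, 1mM DTT.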
G9a inh: inhibitors of human histone lysine methyltransferase G9a | Q96KQ7 | G9a H3K9 monomethylation, AlphaScreen, 2 h | Potency, µM (highest dose often 102 µM), without a hit: at the top dose activity, negative = inhibition, actives largely listed as inhibitors | 350,000 compounds, 8.8% hits | AID 504332; note: potency is the fitted concentration of half-maximal effect; nearly all actives have a fitted effect of over 75% in size
Target sequence (Q96KQ7 913-1193 limits assumed): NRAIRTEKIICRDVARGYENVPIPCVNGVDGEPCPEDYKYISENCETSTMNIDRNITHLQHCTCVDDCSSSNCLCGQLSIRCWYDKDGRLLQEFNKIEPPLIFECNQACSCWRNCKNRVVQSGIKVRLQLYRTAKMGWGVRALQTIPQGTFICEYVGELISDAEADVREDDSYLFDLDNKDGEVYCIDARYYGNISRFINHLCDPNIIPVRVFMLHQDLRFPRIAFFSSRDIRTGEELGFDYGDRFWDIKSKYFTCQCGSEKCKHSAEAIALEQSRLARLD
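Using a bead-based AlphaScreen, monomethylated H3K9 product from 2 h room-temperature reactions (G9a 20 nM, peptide 500 nM, SAM 20 uM) was detected with 0.5 ug/mL rabbit anti-H3K9me1 antibody.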
PLK1 PBD block: PLK1 (human) polo-box domain binding inhibition | Plk1 PBD binding of FITC phosphopeptide, fluorescence polarization | Potency, µM, for the others: max response, negative = inhibition, most hits filed as inhibitors | 360,000 compounds, 2.8% hits | AID 720504; note: potency is the fitted concentration of half-maximal effect; series mostly up to about 57 µM; nearly all actives have a fitted effect of over 65% in size
Sfp PPTase inh: Sfp phosphopantetheinyl transferase inhibition; Q9F4F7; Biochemical Sfp PPTase activity, qHTS; Potency, µM, for the others: largest response in the series, negative = inhibition, hits mostly inhibitors; 310,000 compounds, 3.5% hits;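 note: the enzyme is Sfp with the accession as filed and its product quenches rhodamine fluorescence; potency is the fitted concentration of half-maximal effect; 0% = enzyme reaction without inhibitor and -100% = no enzyme wells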
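With Hepes-Na pH 7.6 buffer containing 10 mM MgCl2, Sfp (15 nM) modified BHQ-2-YbbR (12.5 uM) using rhodamine-CoA (5 uM). Two reads 30 minutes apart at 525/598 nm yielded each well's rate.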
CCT chaperon mod: modulators of cytosolic chaperonin (CCT/TRiC) activity; activity change, % (no concentration beside the values), hits read low; purified chaperonin ATPase assay, HTRF ADP detection, 30 min; 360,000 compounds, 0.3% hits; in the data active = activity change below about -30%
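Nucleotide hydrolysis assay: TRiC at 20–40 nM final (set by batch activity) with 10 uM ATP, 30 min at 37 °C, in presence of 76 uM compound. Detection by competitive ADP HTRF, 30 min ambient.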
An asterisk follows results filed as active; ? = inconclusive; nt = no result shown; ! = not confirmed by another sample; [ ] = remark or other dose. In the library only some 10% were active in any assay of this set; here they are far more common. Unless noted, calls come from the whole dose curve; as a rule, active = well fitted curve in the direction sought with a large enough effect; inconclusive = small, poorly fitted or top-dose-only effect, or another doubt; inactive = no such curve, though single readings can be large; an effect the other way counts as inactive or inconclusive. Unless noted, % is set by controls: 0 for no effect and ±100 for the full control effect.

SMILES | VDR inh | Mm-Cpn inhibitor | G9a inh | PLK1 PBD block | Sfp PPTase inh | CCT chaperon mod
O=C(c1ccco1)N1CCN(c2ncnc3scc(-c4ccccc4)c23)CC1 | 1% | -1% | 15%[59 µM] | -24% | -9% | 1
Cc1c(Cl)cccc1-c1ccc(CNCc2ccccn2)o1 | -20% | 1% | 79µM* | 0% | ? | 1
COc1ccc(C2=NN(C(C)=O)C(c3cn(-c4ccccc4)nc3-c3cccs3)C2)cc1 (stereo unspecified) | 5% | nt | 2%[59 µM] | nt | nt | nt
CCS(=O)(=O)N1CCc2cc(C(=O)NC(C)c3ccccc3)ccc21 (stereo unspecified) | 16% | nt | -50%[59 µM] | nt | nt | nt
CCN1CCN(C(=O)CS(=O)Cc2nc(-c3ccc(OC)cc3)oc2C)CC1 (stereo unspecified) | 2% | -1% | 71µM* | -7% | -13% | 0
COc1ccccc1C1C(C(=O)c2sc(C)nc2C)=C(O)C(=O)N1CCN1CCOCC1 (stereo unspecified) | -4% | -3% | 40µM* | -1% | -4% | -3
COc1ccc(OCc2nnc(SCC(=O)N(C)Cc3ccccc3)n2N)cc1 | 79µM* | 2% | 7.1µM* | 11µM* | 25µM* | 1
CN(C)c1ccc(/C=C(/NC(=O)c2ccccc2)C(=O)N2CCCC2)cc1 | -25% | 0% | 10µM* | 16% | 17% | -6
Nc1ccccc1C(=O)NNc1c2ccccc2nc2ccccc12 | -12% | -2% | 18µM* | 1% | -9% | 2
CCCCn1cc2c(c1-c1ccc(Cl)cc1)c(=O)n(C)c(=O)n2C | -5% | nt | ? | nt | nt | nt
CC(C)c1ccc2oc(=O)cc(CN3CCCCC3)c2c1 | -9% | 0% | 71µM* | -10% | -1% | 1
Cc1ccc2cccc(NC(=O)c3ccc(C#N)cc3F)c2n1 | -2% | nt | 0%[59 µM] | nt | nt | nt
C=CCNC(=S)NNC(=O)COc1ccc2cc(Br)ccc2c1 | -5% | -7% | 5% | -20% | 11% | -3
O=C(/C=C\c1ccc2c(c1)OCO2)NC1CC(=O)N(c2ccc(F)cc2)C1 (stereo unspecified) | 14% | nt | 4%[59 µM] | nt | nt | nt
Cc1cc(C(F)F)n2nc(C(=O)Nc3sc4c(c3C(N)=O)CCC4)nc2n1 | 1% | -2% | 40µM* | -28% | -6% | 1
CCCn1nnnc1NC(=O)c1cc(Cl)ccc1Cl | -9% | -2% | 8.9µM* | 27µM* | -6% | 0
COC(=O)[C@H](CO)NS(=O)(=O)c1ccc(C)cc1 | -16% | 1% | nt | -1% | nt | 1
COc1ccc(NC(=O)CSc2nnc(N)s2)cc1 | -8% | 1% | 79µM*! | -3% | 16% | 0
Cc1cccc(NC(=O)CN2C(=S)NC(C)(C)CC2C)c1C (stereo unspecified) | -9% | 1% | ? | -14% | -23% | -3
CC1CCN(Cc2c(O)ccc3c(=O)c(-c4cccc(Cl)c4)c(C(F)(F)F)oc23)CC1 | -1% | nt | -4%[59 µM] | nt | nt | nt
COC(=O)[C@@H](N)Cc1ccc(O)cc1 | nt | -1% | 18% | nt | -7% | nt
COc1ccc(OC)c(-n2c(-c3cc(-c4ccco4)[nH]n3)n[nH]c2=S)c1 | 1% | 0% | 0% | -6% | 17% | 0
CCCc1nnc(NC(=O)CCC(=O)N2CCN(CCn3c(C)ccc3C)CC2)s1 | 11% | 3% | 71µM* | -7% | -3% | 1
Cc1cc(C(=O)CN2C(=O)NC(C)(c3cc(F)ccc3F)C2=O)c(C)n1C1CC1 (stereo unspecified) | -7% | -1% | nt | -11% | nt | -1
O=c1cc(-c2ccc(F)cc2)nc(SCc2nc(-c3ccccc3Cl)no2)[nH]1 | 11% | nt | 0%[59 µM] | nt | nt | nt
SMILES | VDR inh | Mm-Cpn inhibitor | G9a inh | PLK1 PBD block | Sfp PPTase inh | CCT chaperon mod
CC(=O)c1cccc(NC(=O)CSc2ccc(-c3ccc4c(c3)OCO4)nn2)c1 | 3% | 1% | ? | 4% | ? | 0
Cc1ccc(NC(=O)COC(=O)C2CC(=O)N(Cc3ccccc3)C2)cc1S(=O)(=O)N(C)C (stereo unspecified) | 0% | 2% | 40µM* | -7% | 12% | -2
CC(C)CNC(=O)CSc1nc2scc(-c3ccccc3)c2c(=O)[nH]1 | -6% | -16% | 11µM* | ? | 7% | -1
COCCNCC(=O)Nc1ccc(C)c(S(=O)(=O)N2CCCCC2)c1 | -4% | 1% | 8.9µM* | -16% | -8% | -3
CCOC(=O)N1CCC(N2CCN(Cc3ccc(C)o3)C(CCO)C2)CC1 (stereo unspecified) | -27% | 1% | 10% | 15µM* | 22% | -3
C=CCNC(=S)NNc1nc(N2CCCC2)nc(N2CCCC2)n1 | ? | -1% | ? | -15% | 40µM* | -54*
O=C(CCS(=O)(=O)c1ccc(Br)s1)Nc1c(F)cccc1F | -7% | nt | -37%[59 µM] | nt | nt | nt
Cc1ccc2cc3c(N)c(C(=O)N4CC(=O)Nc5ccccc54)sc3nc2c1 | nt | 0% | -8%[0.0925 µM] | nt | -17% | nt
CCOCCn1c(N2CCCC2)nc2c1c(=O)[nH]c(=O)n2C | -9% | 0% | ? | -14% | 40µM* | 1
COc1ccccc1NC(=O)CCNS(=O)(=O)c1ccc2[nH]c(=O)oc2c1 | ? | 1% | 8% | 30µM* | 18% | -1
COc1cc(-c2nc(C(N)=O)c3c(n2)n(-c2cccc(C)c2)c(=O)n3C)cc(OC)c1OC | -1% | nt | 3%[59 µM] | nt | nt | nt
CC1=C(C(=O)O)N2C(=O)C(NC(=O)c3nn(C)cc3Cl)C2SC1 (stereo unspecified) | -11% | 1% | ? | 27µM* | 40µM* | -3
COc1ccc(Cl)cc1NC(=O)C/C(C)=N/NC(=O)CC#N | -21% | 1% | -1%[59 µM] | 27µM* | -9% | -2
Cc1cccc(Cc2c(C)[nH]c(=O)c(C#N)c2C)c1 | -11% | -8% | 9% | -8% | 10% | -3
COCc1nnc(NC(=O)C2CC(=O)N(c3ccc(C)c(Cl)c3)C2)s1 (stereo unspecified) | -1% | 0% | 16µM* | ? | nt | 1
O=[N+]([O-])c1ccccc1S(=O)(=O)N1CCN(c2ccccc2)CC1 | -11% | 0% | 3% | -6% | -10% | 0
Cc1ccc(-c2c(CN3CCN(c4cc(Cl)ccc4C)CC3)csc2C)cc1 | 5% | nt | -34%[59 µM] | nt | nt | nt
O=C(c1ccccc1)N(Nc1ccccc1)c1ccccc1 | 7% | 3% | -18% | -1% | 4% | 1
Cc1nnc2ccc(-c3ccc(NC(=O)c4ccco4)cc3)nn12 | -27% | -2% | 35µM* | -16% | -3% | -5
CC1(C)CC(NNCCC#N)=CC(=[N+]2CCCC2)C1 | 0% | 0% | 40µM* | 24µM* | -16% | 0
CC(=O)N1CCc2cc(C(=O)CN3CCCN(Cc4ccc(F)cc4)C3)ccc21 | nt | 0% | 45µM* | nt | 8% | nt
Cc1cccc(OCC(=O)Nc2ccc3c(c2)nc(CCN2CCCCC2)n3C)c1 | 8% | -3% | -7% | -8% | 18% | -2
O=C(Nc1ccc(Cl)cc1)Nc1ccc(N2CCCC2)c(S(=O)(=O)Nc2ccccc2Cl)c1 | -27% | -3% | ? | -5% | 35% | -2
O=C(CCc1ccc(S(=O)(=O)NC2CCCCC2)cc1)NCc1cccnc1 | -2% | 3% | 3% | -6% | 19% | 0
C#CCOCCOCCOCCNc1nc(N2CCN(C(=O)Cn3cc(CC(C)O)nn3)CC2)nc(N2CCN(C(=O)[C@H]([C@@H](C)O)n3cc(CCCCN)nn3)CC2)n1 (stereo partly specified) | -20% | nt | nt | -1% | nt | -1
